# Measured values: PubChem BioAssay (NCATS)
# Inconclusive results are not listed. Unmarked numbers belong to inactive results. Calls of active or inactive are those of the source. Calls come from the whole dose curve; as a rule, active = well fitted inhibition curve with a large enough effect; inconclusive = small, poorly fitted or top-dose-only effect; inactive = flat fitted curve, though single readings scatter.
# Tested on: Zika virus NS2B-NS3 protease
# Experiment: Primary screen GU AMC qHTS for Zika virus inhibitors (AID 1347154); note: nearly all actives have a fitted effect of over 70% in size;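 for activity change, negative = inhibition: 0% = no-inhibitor control and -100% = no-enzyme control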
# Settings: Zika NS2B-NS3 unlinked protease, AMC fluorogenic substrate; series mostly up to 54.1 µM; activity change, negative = inhibition: at the top concentration
# In short: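 Fluorogenic AMC-substrate cleavage by noncovalent NS2B-NS3 protease complex (25 nM, pH 8.0 Tris buffer with Tween 20) followed for 15 minutes at room temperature (~20% conversion). Percent inhibition from ex340/em450 signal change, fitted by 4-parameter Hill equation.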
# Potency is the fitted concentration of half-maximal effect.
Compound,"activity change, negative = inhibition",Potency
CNC(=O)[C@H](Cc1ccccc1)NC(=O)[C@H](CC(C)C)[C@H](CSc1cccs1)C(=O)NO,-16.4%,–
CC(C)N(CCCNC(=O)Nc1ccc(C(C)(C)C)cc1)C[C@H]1O[C@@H](n2cc(Br)c3c(N)ncnc32)[C@H](O)[C@H]1O,-6.58%,–
CC1CNc2c(cccc2S(=O)(=O)N[C@@H](CCCN=C(N)N)C(=O)N2CC[C@@H](C)C[C@@H]2C(=O)O)C1 (some centres undefined),7.78%,–
CC(C)=CCCC(C)=CCCC(C)=CCCC(C)=CCCC(C)=CCCC(C)=CCCC(C)=CCCC(C)=CCCC(C)=CCO,0.225%,–
O=c1[nH]c(=O)n([C@H]2C[C@@H](O)[C@@H](CO)O2)cc1C(F)(F)F,-1.08%,–
Nc1nc(Cl)nc2c1ncn2[C@@H]1O[C@H](CO)[C@@H](O)[C@H]1F,6.33%,–
CN(C)c1ccccc1CN1CCCN(Cc2ccccc2N(C)C)C1c1ccncc1,4.76%,–
O=C(Nc1cccc(Cl)c1)Nc1ncc(CCNc2ncnc3ccsc23)s1,-14.3%,–
CN(C)CCN(Cc1ccc(Cl)cc1)c1ccccn1,0.0014%,–
C=C[C@@H]1CN2CCC1C[C@@H]2C(O)c1ccnc2ccc(OC)cc12 (some centres undefined),-20.6%,–
O=C(c1ccc(F)c(F)c1Nc1ccc(I)cc1F)N1CC(O)([C@H]2CCCCN2)C1,17.6%,–
Nc1ncnc2c1ncn2[C@@H]1O[C@H](CO)[C@@H](O)[C@@H]1O,–,inactive
CC1C(=O)OC2C(O)C34C5CC(C(C)(C)C)C36C(OC(=O)C6O)OC4(C(=O)O5)C12O (centres undefined),26.6%,–
CC[C@H](NC(=O)[C@H](C)NC)C(=O)N1C[C@@H](O)C[C@H]1Cc1c(-c2[nH]c3cc(F)ccc3c2C[C@H]2C[C@H](O)CN2C(=O)[C@H](CC)NC(=O)[C@H](C)NC)[nH]c2cc(F)ccc12,–,17.1 µM (active)
O=C(Nc1ncc(SCCN2CCCC2)s1)[C@]1(c2ccc(S(=O)(=O)C3CC3)cc2)C[C@@H]1C1CCCCC1,-10.1%,–
FC(F)(F)c1ccc(C=Cc2nc(COc3ccc(CCCCn4ccnn4)cc3)co2)cc1,10.3%,–
CC[C@]1(O)C[C@H]2CN(CCC3=c4ccccc4=N[C]3[C@@](C(=O)OC)(c3cc4c(cc3OC)N(C)[C@H]3[C@@](O)(C(N)=O)[C@H](O)[C@]5(CC)C=CCN6CC[C@]43[C@@H]65)C2)C1,5.42%,–

Compound,"activity change, negative = inhibition",Potency
O=C(O)C1=CC(O)C(O)[C@H](O)C1 (some centres undefined),3.21%,–
CC1=C[C@@H]2[C@@H]([C@@H](O)C[C@@]3(C)[C@H]2C[C@@H](C)[C@]3(O)C(=O)CO)[C@@]2(C)Cc3cnn(-c4ccccc4)c3C=C12,-6.46%,–
CCOC(=O)[C@H]1O[C@H]1C(=O)N[C@@H](CC(C)C)C(=O)NCCC(C)C,-2.43%,–
CC(C)(F)C[C@H](N[C@@H](c1ccc(-c2ccc(S(C)(=O)=O)cc2)cc1)C(F)(F)F)C(=O)NC1(C#N)CC1,-0.85%,–
CCCCN(CCCC)CC(O)c1cc(Cl)cc2c1-c1ccc(Cl)cc1C2=Cc1ccc(Cl)cc1 (centres undefined),11.3%,–
CSc1cccc(Nc2ncc3cc(-c4c(Cl)cccc4Cl)c(=O)n(C)c3n2)c1,2.96%,–
OC[C@H]1O[C@@H](Oc2ccc(O)cc2)[C@H](O)[C@@H](O)[C@H]1O,-3.28%,–
CC[C@H](C)C(=O)O[C@H]1C[C@H](O)C=C2C=C[C@H](C)[C@H](CC[C@@H](O)C[C@@H](O)CC(=O)O)[C@H]21,–,inactive
CCOC(=O)N1CCN([N+]([O-])=NOc2cc(ON=[N+]([O-])N3CCN(C(=O)OCC)CC3)c([N+](=O)[O-])cc2[N+](=O)[O-])CC1,-5.16%,–
Cc1ccc(S(=O)(=O)Nc2nc3ccccc3nc2Nc2ccc3nsnc3c2)cc1,10.7% [at 25.8 µM],–
NCc1c[nH]c(=S)n1[C@H]1CCc2c(F)cc(F)cc2C1,13.5%,–
CNC(=O)c1cc(COc2nnc(Nc3ccc(Cl)cc3)c3ccoc23)ccn1,3.19%,–
CN1N=C(N)c2cn([C@@H]3O[C@H](COP(=O)(O)O)[C@@H](O)[C@@H]3O)c3ncnc1c23,-6.6%,–
CCCC1OC2C[C@@H]3[C@H]4CCC5=CC(=O)C=C[C@]5(C)[C@H]4C(O)C[C@]3(C)[C@]2(C(=O)CO)O1 (some centres undefined),-3.79%,–
CCCCCOC(=O)Nc1nc(=O)n([C@@H]2O[C@H](C)[C@@H](O)C2O)cc1F (some centres undefined),-18.4%,–
COc1ccc(-c2oc3c(CC=C(C)C)c(O)cc(O)c3c(=O)c2O)cc1,3.47%,–
COc1ccc2cc1Oc1ccc(cc1)C[C@H]1c3cc(c(OC)cc3CCN1C)Oc1c(OC)c(OC)cc3c1[C@H](C2)N(C)CC3,–,inactive
